# Measurements reported in PubChem BioAssay.
# Active and inactive are the calls of the source. Cut-off read from the data, not from the text of the source, unless noted: active = inhibition above about 80%; inactive = the rest.
# Assays:
# [1] = LFS_MB_P medulloblastoma growth inhibition, cell-based, chromothripsis tumors, cisplatin or BGB combos (AID 1671449); settings: LFS_MB_P medulloblastoma cells;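 note: cells exposed for 96 hours; 0% = vehicle DMSO and 100% = killing by high DMSO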
# [2] = HDN33 neuroblastoma growth inhibition, cell-based, chromothripsis tumors, cisplatin or BGB combos (AID 1671450); settings: HDN33 neuroblastoma cells, stronger effect = higher value;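 note: cells exposed to compound for four days; 0% = vehicle DMSO and 100% = cell killing by high DMSO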
# [3] = ICB984 medulloblastoma cell growth inhibition, synergistic combos for chromothripsis tumors, cisplatin or BGB combos (AID 1671451; call rule not given here;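 note: cells exposed for 96 hours before readout; 0% = vehicle DMSO and 100% = killing by high DMSO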); settings: ICB984 medulloblastoma cells, drug combinations, stronger effect = higher value
# [4] = LFS_MB_1R medulloblastoma cell growth inhibition, synergistic combos for chromothripsis tumors, cisplatin or BGB combos (AID 1671452); settings: LFS_MB_1R medulloblastoma cells, stronger effect = higher value;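 note: cells exposed for 96 hours before readout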
# [5] = HTB85 osteosarcoma cell growth inhibition, synergistic combos for chromothripsis tumors, BGB or cisplatin IC20 combos (AID 1671453); settings: HTB85 osteosarcoma cells, drug combinations, stronger effect = higher value;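 note: cells exposed for 96 hours before readout; 0% = vehicle DMSO and 100% = high DMSO killing control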
# [6] = CRL2098 osteosarcoma cell growth inhibition, synergistic combos for chromothripsis tumors, BGB or cisplatin IC20 combos (AID 1671454); settings: CRL2098 osteosarcoma cells, drug combinations, stronger effect = higher value;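 note: cells exposed for 96 h before readout; 0% = vehicle DMSO and 100% = killing by high DMSO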
# [7] = HD-MB03 medulloblastoma cell growth inhibition, synergistic combos for chromothripsis tumors, BGB or cisplatin IC20 combos (AID 1671455; in the data active = inhibition above about 83%;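 note: 0% = vehicle DMSO and 100% = high DMSO as cytotoxic control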); settings: HD-MB03 medulloblastoma cells, stronger effect = higher value
# [8] = UWB1.289 ovarian carcinoma cell growth inhibition, synergistic combos for chromothripsis tumors, BGB or cisplatin combos (AID 1671456); settings: UWB1.289 ovarian carcinoma cells, stronger effect = higher value;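 note: cells exposed to compound for four days; 0% = vehicle DMSO and 100% = killing by high DMSO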
# [9] = LFS_MB_2R medulloblastoma cell growth inhibition, synergistic combos for chromothripsis tumors, cisplatin combos (AID 1671457); settings: LFS_MB_2R medulloblastoma cells, stronger effect = higher value;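 note: cells exposed to compound for four days before readout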
# [10] = MDA-MB-436 breast carcinoma cell growth inhibition, synergistic combos for chromothripsis tumors, BGB or cisplatin combos (AID 1671458; call rule not given here;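 note: cells exposed for 96 hours; 0% = vehicle DMSO and 100% = killing by high DMSO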); settings: MDA-MB-436 breast carcinoma growth inhibition, drug combinations, stronger effect = higher value
# [11] = UWB1.289_BRCA1 ovarian cancer growth, cell-based, BGB or cisplatin combinations (AID 1671459); settings: UWB1.289 BRCA1 ovarian carcinoma, drug combinations, stronger effect = higher value
# [12] = human astrocyte viability loss, single and combined drugs, cytotoxicity control for chromothriptic childhood tumor combination screen, cell-based, BGB or cisplatin IC20 combos (AID 1671460); settings: Human astrocytes, drug combinations, stronger effect = higher value;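 note: cells exposed to compounds for 96 hours before viability readout; 0% = vehicle and 100% = killing control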
# [13] = growth inhibition of BT084 medulloblastoma cells, cell-based, ICGC_MB145, cisplatin and BGB IC40 combos (AID 1671461); settings: drug combinations, stronger effect = higher value;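 note: cells exposed to drugs for 96 hours; 0% = vehicle DMSO and 100% = high DMSO full killing control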
# [14] = growth inhibition of RCMB18 medulloblastoma cells, cell-based, cisplatin and BGB IC40 combos (AID 1671462); settings: stronger effect = higher value;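 note: cells exposed to compound for four days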
# [15] = growth inhibition of CRL1545 osteosarcoma cells, cell-based, cisplatin and BGB IC20 combos (AID 1671464); settings: stronger effect = higher value;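 note: cells exposed to compound for 96 hours before readout; 0% = vehicle DMSO and 100% = high DMSO killing control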
# [16] = at 0.5 µM, stronger effect = higher value
# [17] = measured here: combination with BGB IC20, at 0.005 µM
# [18] = measured here: combination with BGB IC40, at 0.005 µM
# [19] = measured here: combination with BGB IC40, at 0.05 µM
# [20] = measured here: combination with cisplatin, at 0.5 µM, stronger effect = higher value
# [21] = measured here: combination with cisplatin, at 5 µM, stronger effect = higher value
# [22] = measured here: with BGB IC20 combination, at 0.5 µM
# [23] = measured here: with cisplatin IC20 combination, at 0.5 µM
# [24] = measured here: 5 uM single agent, at 5 µM
# [25] = measured here: combination with cisplatin, at 0.5 µM
# [26] = measured here: combination with cisplatin, at 5 µM
# [27] = measured here: with BGB IC20, at 0.5 µM
# [28] = measured here: with BGB IC20, at 5 µM
# [29] = measured here: with cisplatin IC20, at 0.5 µM
# [30] = measured here: with cisplatin IC20, at 5 µM
# [31] = measured here: combination with BGB at IC20, at 0.5 µM
# [32] = measured here: combination with cisplatin at IC20, at 0.5 µM
# [33] = measured here: combo with BGB at IC20, at 0.5 µM
# [34] = measured here: combo with cisplatin at IC20, at 0.5 µM
# [35] = measured here: inhibition with BGB combination, at 0.05 µM
# [36] = measured here: inhibition with cisplatin combination, at 0.05 µM
# [37] = measured here: BGB combination, at 0.5 µM
# [38] = measured here: BGB combination, at 5 µM
# [39] = measured here: cisplatin combination, at 0.5 µM
# [40] = measured here: cisplatin combination, at 5 µM
# [41] = BGB combination, concentration series, at 5 µM
# [42] = cisplatin combination, concentration series, at 5 µM
# [43] = measured here: combo with BGB IC20, at 0.5 µM
# [44] = measured here: combo with cisplatin IC20, at 0.5 µM
# [45] = cisplatin combination, at 0.5 µM
# [46] = measured here: BGB IC40 combination 0.05 uM, at 0.05 µM
# [47] = measured here: BGB IC40 combination, at 0.05 µM
compound,measurement,setting,value
Nc1ccccc1NC(=O)c1cnccn1,inhibition,[1]; [16],-12.4% (inactive)
same,inhibition,[1]; [17],-41.6%
same,inhibition,[1]; [18],85.5%
same,inhibition,[1]; [19],-7.35%
same,inhibition,[1]; [20],-18.9%
same,inhibition,[1]; [21],-28.5%
same,inhibition,"[2]; BGB combo, at 5 µM",-12.4%
same,inhibition,[2]; at 0.5 µM,-14.6% (inactive)
same,inhibition,"[2]; cisplatin combo, at 5 µM",6.5%
same,inhibition,[2]; [22],-34.1%
same,inhibition,[2]; [23],5.82%
same,inhibition,"[2]; single agent, at 5 µM",1.32%
same,inhibition,"[3]; BGB IC20 combo, at 0.005 µM",-16.9%
same,inhibition,"[3]; BGB IC40 combo, at 0.005 µM",-7.68%
same,inhibition,"[3]; BGB IC40 combo, at 0.05 µM",-8.97%
same,inhibition,[3]; at 0.5 µM,-30.1% (inactive)
same,inhibition,"[3]; cisplatin combo, at 0.05 µM",-14.5%
same,inhibition,"[3]; cisplatin combo, at 0.5 µM",-45.8%
same,inhibition,"[3]; cisplatin combo, at 5 µM",-16.9%
same,inhibition,[3]; [24],-10%
same,inhibition,[4]; at 0.5 µM,-27.6% (inactive)
same,inhibition,[4]; [19],-29.7%
same,inhibition,[4]; [25],-55.5%
same,inhibition,[4]; [26],-22%
same,inhibition,[5]; at 0.5 µM,-12.2% (inactive)
same,inhibition,[5]; [27],-6.35%
same,inhibition,[5]; [28],4.3%
same,inhibition,[5]; [29],-15.5%
same,inhibition,[5]; [30],27.4%
same,inhibition,"[5]; single agent, at 5 µM",-13.3%
same,inhibition,[6]; at 0.5 µM,-55.8% (inactive)
same,inhibition,[6]; [31],-72.3%
same,inhibition,[6]; [32],-47%
same,inhibition,[7]; at 0.5 µM,-6.67% (inactive)
same,inhibition,[7]; [33],-7.96%
same,inhibition,[7]; [34],-6.22%
same,inhibition,[8]; at 0.5 µM,12.9% (inactive)
same,inhibition,[8]; [35],-30.1%
same,inhibition,[8]; [36],-23.2%
same,inhibition,[9]; at 0.5 µM,-19.8% (inactive)
same,inhibition,[9]; [25],-6.3%
same,inhibition,[9]; [26],1.58%
same,inhibition,[10]; at 0.5 µM,-6.35% (inactive)
same,inhibition,[10]; [37],-5.5%
same,inhibition,[10]; [38],-1.92%
same,inhibition,[10]; [39],-13.4%
same,inhibition,[10]; [40],-2.01%
same,inhibition,[11]; [41],22.6%
same,inhibition,[11]; at 0.5 µM,-5.39% (inactive)
same,inhibition,[11]; [42],17%
same,inhibition,[12]; at 0.5 µM,3.77% (inactive)
same,inhibition,[12]; [43],3.42%
same,inhibition,[12]; [44],8.86%
same,inhibition,[13]; at 0.5 µM,-7.12% (inactive)
same,inhibition,[13]; [45],-9.24%
same,inhibition,"[13]; cisplatin combination, at 5 µM",-35.5%
same,inhibition,[13]; [46],-29.6%
same,inhibition,"[13]; single agent, at 5 µM",14.3%
same,inhibition,[14]; at 0.5 µM,-13.8% (inactive)
same,inhibition,"[14]; cisplatin combo, at 5 µM",35.4%
same,inhibition,[14]; [47],-24.6%
same,inhibition,[14]; [25],-43.9%
same,inhibition,"[14]; single agent, at 5 µM",21.9%
same,inhibition,[15]; at 0.5 µM,19.6% (inactive)
same,inhibition,[15]; [22],-5.57%
same,inhibition,[15]; [23],31.1%
same,inhibition,"[15]; single agent, at 0.05 µM",-21.9%
same,inhibition,"[15]; single agent, at 5 µM",32.9%
O=c1cc(-c2ccc(O)cc2)[nH]c(=S)[nH]1,inhibition,[1]; [16],85.3% (active)
same,inhibition,[1]; [17],-1.36%
same,inhibition,[1]; [18],-7.24%
same,inhibition,[1]; [19],-1.51%
same,inhibition,[1]; [20],79.3%
same,inhibition,[1]; [21],3.08%
same,inhibition,"[2]; BGB combo, at 5 µM",-16.4%
same,inhibition,[2]; at 0.5 µM,-17.1% (inactive)
same,inhibition,"[2]; cisplatin combo, at 5 µM",-30.3%
same,inhibition,[2]; [22],-22.1%
same,inhibition,[2]; [23],-12.8%
same,inhibition,"[2]; single agent, at 5 µM",-27.7%
same,inhibition,"[3]; BGB IC20 combo, at 0.005 µM",-9.88%
same,inhibition,"[3]; BGB IC40 combo, at 0.005 µM",-25.6%
same,inhibition,"[3]; BGB IC40 combo, at 0.05 µM",-24.8%
same,inhibition,[3]; at 0.5 µM,-27.2% (inactive)
same,inhibition,"[3]; cisplatin combo, at 0.05 µM",-31.2%
same,inhibition,"[3]; cisplatin combo, at 0.5 µM",-50.4%
same,inhibition,"[3]; cisplatin combo, at 5 µM",-7.23%
same,inhibition,[3]; [24],-15.4%
same,inhibition,[4]; at 0.5 µM,-1.38% (inactive)
same,inhibition,[4]; [19],-3.87%
same,inhibition,[4]; [25],-24.1%
same,inhibition,[4]; [26],1.81%
same,inhibition,[5]; at 0.5 µM,-22.5% (inactive)
same,inhibition,[5]; [27],-21.9%
same,inhibition,[5]; [28],-6.6%
same,inhibition,[5]; [29],-20.1%
same,inhibition,[5]; [30],14%
same,inhibition,"[5]; single agent, at 5 µM",-1.02%
same,inhibition,[6]; at 0.5 µM,-53% (inactive)
same,inhibition,[6]; [31],-28.7%
same,inhibition,[6]; [32],-91.5%
same,inhibition,[7]; at 0.5 µM,-13.4% (inactive)
same,inhibition,[7]; [33],-10.4%
same,inhibition,[7]; [34],-24.5%
same,inhibition,[8]; at 0.5 µM,-11.6% (inactive)
same,inhibition,[8]; [35],-5.24%
same,inhibition,[8]; [36],-19.2%
same,inhibition,[9]; at 0.5 µM,-8.7% (inactive)
same,inhibition,[9]; [25],-16.1%
same,inhibition,[9]; [26],-5.06%
same,inhibition,[10]; at 0.5 µM,-9.32% (inactive)
same,inhibition,[10]; [37],-13.5%
same,inhibition,[10]; [38],-8.05%
same,inhibition,[10]; [39],-15.9%
same,inhibition,[10]; [40],-5.07%
same,inhibition,[11]; [41],-21.3%
same,inhibition,[11]; at 0.5 µM,-19.2% (inactive)
same,inhibition,[11]; [42],2.65%
same,inhibition,[12]; at 0.5 µM,-9.33% (inactive)
same,inhibition,[12]; [43],-17.6%
same,inhibition,[12]; [44],-15.4%
same,inhibition,[13]; at 0.5 µM,6.07% (inactive)
same,inhibition,[13]; [45],-1.5%
same,inhibition,"[13]; cisplatin combination, at 5 µM",-121%
same,inhibition,[13]; [46],27.5%
same,inhibition,"[13]; single agent, at 5 µM",15.9%
same,inhibition,[14]; at 0.5 µM,-1.5% (inactive)
same,inhibition,"[14]; cisplatin combo, at 5 µM",-3.95%
same,inhibition,[14]; [47],-13.5%
same,inhibition,[14]; [25],-10.5%
same,inhibition,"[14]; single agent, at 5 µM",21.7%
same,inhibition,[15]; at 0.5 µM,-18.8% (inactive)
same,inhibition,[15]; [22],-19.4%
same,inhibition,[15]; [23],-20.3%
same,inhibition,"[15]; single agent, at 0.05 µM",0.873%
same,inhibition,"[15]; single agent, at 5 µM",-68.2%
